Several values for one entry are separate records, joined by “and”; a condition that tells them apart may be missing. Equal values may be shown once. Results filed as inconclusive are left out. A call without a number means that no potency is given here. Some compounds were tested as several samples or in several runs, with calls that do not always agree. Activity calls are given as the source filed them. The call rests on the fitted dose curve; in most records, active means well fitted inhibition curve with a large enough effect; inconclusive means small, poorly fitted or top-dose-only effect; inactive means no such curve, though single readings can be large or run the other way.
Assay: Primary qHTS for inhibitors of nuclear receptor binding SET domain protein 2 (NSD2) in an RCH-ACV wild type WT cells (2C) (AID 1645877); further: nearly all actives have a fitted effect of over 70% in size
Conditions: RCH-ACV (leukaemia line) NSD2 WT (2C) viability, CellTiter-Glo, 72 h; series mostly up to 44.9 µM
Potency means the concentration at half of the fitted maximal effect.

Structure (SMILES) | Potency
O=C(O)c1cccnc1 | inactive
CCCc1cc(C(N)=S)ccn1 | inactive
COC(=O)Nc1nc2ccc(C(=O)c3ccccc3)cc2[nH]1 | 106 nM (active) and 372 nM (active)
CCCCCCNC(=O)n1cc(F)c(=O)[nH]c1=O | 7.5 µM (active) and 8.33 µM (active)
COc1c(N2CCNC(C)C2)c(F)cc2c(=O)c(C(=O)O)cn(C3CC3)c12 (stereo unspecified) | inactive
COCCCOc1cc(C[C@@H](C[C@H](N)[C@@H](O)C[C@H](C(=O)NCC(C)(C)C(N)=O)C(C)C)C(C)C)ccc1OC | inactive
CCn1cc(C(=O)O)c(=O)c2cc(F)c(N3CCNCC3)nc21 | inactive
C[C@@H]1C[C@H]2[C@@H]3CCC4=CC(=O)C=C[C@]4(C)[C@@]3(Cl)[C@@H](O)C[C@]2(C)[C@@]1(OC(=O)c1ccco1)C(=O)CCl | inactive and 1.2 nM (active)
CNC(=O)c1cc(Oc2ccc(NC(=O)Nc3ccc(Cl)c(C(F)(F)F)c3)cc2)ccn1 | 7.42 µM (active) and 5.15 µM (active)
O=C(O)c1cc(=O)[nH]c(=O)[nH]1 | inactive
CNCC[C@H](Oc1cccc2ccccc12)c1cccs1 | 23.7 µM (active)
CC(C)C[C@H](NC(=O)[C@H](CCc1ccccc1)NC(=O)CN1CCOCC1)C(=O)N[C@@H](Cc1ccccc1)C(=O)N[C@@H](CC(C)C)C(=O)[C@@]1(C)CO1 | 6 nM (active) and 5.3 nM (active)
CCn1cc(C(=O)O)c(=O)c2cc(F)c(N3CCNCC3)cc21 | inactive
Cc1nnc(C(=O)NC(C)(C)c2nc(C(=O)NCc3ccc(F)cc3)c(O)c(=O)n2C)o1 | inactive
CN(C)c1ccc(C(=C2C=CC(=[N+](C)C)C=C2)c2ccc(N(C)C)cc2)cc1 | 42.2 nM (active) and 263 nM (active)
N=C(N)c1ccc(OCCCCCOc2ccc(C(=N)N)cc2)cc1 | 4.22 µM (active) and 4.68 µM (active)
Nc1nc(F)nc2c1ncn2[C@@H]1O[C@H](CO)[C@@H](O)[C@@H]1O | 2.63 µM (active) and 84.1 nM (active) and 1.29 µM (active)
COc1cc2ncnc(Nc3cccc(Cl)c3)c2cc1OC | 12.9 µM (active)

Structure (SMILES) | Potency
O=C(O)CSCC(=O)NC1CCSC1=O (stereo unspecified) | inactive
CC(C)OC(=O)OCOP(=O)(CO[C@H](C)Cn1cnc2c(N)ncnc21)OCOC(=O)OC(C)C | inactive
CCC(=O)O[C@]1(C(=O)SCF)[C@H](C)C[C@H]2[C@@H]3C[C@H](F)C4=CC(=O)C=C[C@]4(C)[C@@]3(F)[C@@H](O)C[C@@]21C | inactive
CC(C)C1CCC(C(=O)N[C@H](Cc2ccccc2)C(=O)O)CC1 (stereo partly specified) | inactive
Nc1nc(N)nc(-c2cc(Cl)ccc2Cl)n1 | inactive
O=P(O)(O)C(O)(Cc1cccnc1)P(=O)(O)O | inactive
C[C@@H](CN1CC(=O)NC(=O)C1)N1CC(=O)NC(=O)C1 | 8.33 µM (active)
CCN[C@H]1C[C@H](C)S(=O)(=O)c2sc(S(N)(=O)=O)cc21 | inactive
CC(=O)CC(c1ccccc1)c1c(O)c2ccccc2oc1=O (stereo unspecified) | inactive
CC(C)(C#N)c1cc(Cn2cncn2)cc(C(C)(C)C#N)c1 | inactive
COc1ccccc1OCC(O)COC(N)=O (stereo unspecified) | inactive
CNS(=O)(=O)CCc1ccc2[nH]cc(C3CCN(C)CC3)c2c1 | inactive
CN(Cc1cc(Br)cc(Br)c1N)C1CCCCC1 | inactive
CCCc1nc(C)c2c(=O)[nH]c(-c3cc(S(=O)(=O)N4CCN(CC)CC4)ccc3OCC)nn12 | inactive
COc1cc(NS(=O)(=O)c2ccc(N)cc2)nc(OC)n1 | inactive
CCCOc1ccc(C(=O)OCCN(CC)CC)cc1N | inactive
C1CCC(C(CC2CCCCN2)C2CCCCC2)CC1 (stereo unspecified) | 8.33 µM (active)
CC(C(=O)O)c1ccc2c(c1)CC(=O)c1ccccc1S2 (stereo unspecified) | inactive
